From PubChem BioAssay (Tox21)
Values without a mark were called inactive. Inconclusive results are not listed. Entries that show only a call come without a potency. Activity calls are given as the source filed them. Calls follow the shape of the dose curve; as a rule, active = well fitted curve in the direction sought with a large enough effect in the repeat runs; inconclusive = weak or mixed curves; inactive = no such curve, though single readings can be large; an effect the other way counts as inactive or inconclusive.

How the values were obtained:
[1] = Human pregnane X receptor (PXR) small molecule agonists, qHTS cell viability counter screen (AID 1346977); also: nearly all actives have a fitted effect of over 50% in size; also: potency is read from the fitted curve at half-maximal effect
In short: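 PXR-Luc HepG2 cells in medium with 5% charcoal-stripped FBS were pre-incubated 5hr, then exposed to compounds for 24hr at 37C. Viability was read in the same wells by CellTiter-Fluor fluorescence, reagent added after 23hr with a 1hr incubation.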

[2] = Caspase-3/7 induction in HepG2 cells by small molecules, qHTS assay (AID 1346978); also: nearly all actives have a fitted effect of over 15% in size
In short: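 Wild-type HepG2 cells (2,000/well) were settled 5 h at 37 C, 5% CO2, then exposed to compounds in DMSO for 17 h. Caspase-3/7 activity was read by luminescence 30 min after adding Caspase-Glo 3/7 reagent at room temperature.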

[3] = Caspase-3/7 induction in CHO-K1 cells by small molecules, qHTS cell viability counter screen (AID 1346979); also: nearly all actives have a fitted effect of over 35% in size; also: potency is read from the fitted curve at half-maximal effect
In short: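 Wild-type CHO-K1 cells were seeded at 1,500 per well, rested 5hr at 37 C, then exposed to compounds in DMSO. After 16hr, CellTiter-Fluor reagent was added and fluorescence read 1hr later as the viability measure.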

[4] = Caspase-3/7 induction in CHO-K1 cells by small molecules, qHTS assay (AID 1346980); also: nearly all actives have a fitted effect of over 15% in size
In short: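 Wild-type cells were seeded at 1,500 per well and settled 5 hr at 37 C, 5% CO2, then exposed to DMSO-dissolved compounds for 17 hr. Caspase-Glo 3/7 reagent was added, and luminescence was read after 30min at room temperature.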

[5] = Caspase-3/7 induction in HepG2 cells by small molecules, qHTS cell viability counter screen (AID 1346981); also: nearly all actives have a fitted effect of over 30% in size; also: potency is read from the fitted curve at half-maximal effect
In short: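 Counter screen for cytotoxicity: HepG2 exposed 16 hr to compounds, then CellTiter-Fluor viability signal (fluorescence, 1 hr reagent incubation).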

[6] = biological target: Nuclear receptor subfamily 1 group I member 2 (Homo sapiens) (UniProt O75469); assay: Human pregnane X receptor (PXR) small molecule agonists, qHTS assay (AID 1346982); also: nearly all actives have a fitted effect of over 35% in size; also: potency is read from the fitted curve at half-maximal effect
In short: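 Luminescence (ONE-Glo, 30 min RT) after 24 hr compound exposure of PXR-Luc HepG2 cells; cells rested 5 hr post-plating in 5% charcoal-stripped FBS medium.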

[7] = biological target: Cytochrome P450 2D6 (Homo sapiens) (UniProt P10635); assay: Cytochrome P450 Family 2 Subfamily D Member 6 (CYP2D6) small molecule antagonists: luciferase reporter qHTS assay (AID 1671196); also: series mostly up to about 120 µM; nearly all actives have a fitted effect of over 50% in size
In short: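 Inhibition of CYP2D6 was gauged by loss of luminescence, since light produced tracks the luciferin generated from a proluciferin substrate. A 10 min room-temperature preincubation preceded 1 h NADPH-supported turnover.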

[8] = biological target: Nuclear receptor subfamily 1 group I member 2 (Rattus norvegicus) (UniProt Q9R1A7); assay: Rat pregnane X receptor (rPXR) activation by small molecules, qHTS assay (AID 1346983); details: rPXR luciferase reporter cells, One-Glo luminescence, 24 h; max activation: hits give high values; also: nearly all actives have a fitted effect of over 20% in size
In short: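 Cell-based rPXR luciferase reporter assay, 2,000 cells per well, rested 5hr at 37 C before compound addition in DMSO, then 24 hr at 37 C. One-Glo reagent was added and luminescence read after 30 min at room temperature.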

[9] = biological target: Nuclear receptor subfamily 1 group I member 2 (Homo sapiens) (UniProt O75469); assay: CYP3A4 induction through human pregnane X receptor (PXR) by small molecules, qHTS assay (AID 1346984); also: nearly all actives have a fitted effect of over 40% in size
In short: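 DPX-2 reporter cells; 24h cpd, 37C; Luciferin-IPA 3uM final x3h; One-Glo 30 min RT; lumi read.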

[10] = biological target: Nuclear receptor subfamily 1 group I member 2 (Homo sapiens) (UniProt O75469); assay: Human pregnane X receptor (PXR) activation by small molecules, qHTS assay (AID 1346985); also: nearly all actives have a fitted effect of over 40% in size
In short: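 DPX-2 cells (HepG2 co-transfected with a PXR response element and a CYP3A4-promoter luciferase construct) were seeded at 2,000 per well, rested 5 hr at 37C, then exposed to DMSO-dissolved compounds for 24 hr. Activation was read as luciferase luminescence.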

Sequence of Nuclear receptor subfamily 1 group I member 2 (Homo sapiens) (O75469 whole entry, looked up): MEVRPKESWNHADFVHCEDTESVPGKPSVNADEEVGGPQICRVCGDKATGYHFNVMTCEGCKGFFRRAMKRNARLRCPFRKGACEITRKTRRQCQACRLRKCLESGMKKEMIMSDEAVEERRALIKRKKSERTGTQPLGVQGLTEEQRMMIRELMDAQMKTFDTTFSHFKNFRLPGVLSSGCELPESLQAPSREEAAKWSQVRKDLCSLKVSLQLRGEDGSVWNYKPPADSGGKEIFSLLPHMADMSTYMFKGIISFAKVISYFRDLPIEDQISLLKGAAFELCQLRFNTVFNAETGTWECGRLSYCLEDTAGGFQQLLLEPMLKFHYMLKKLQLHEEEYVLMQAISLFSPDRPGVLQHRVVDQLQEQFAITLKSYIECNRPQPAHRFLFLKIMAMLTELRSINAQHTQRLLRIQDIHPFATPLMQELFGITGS
Sequence of Cytochrome P450 2D6 (Homo sapiens) (P10635 whole entry, looked up): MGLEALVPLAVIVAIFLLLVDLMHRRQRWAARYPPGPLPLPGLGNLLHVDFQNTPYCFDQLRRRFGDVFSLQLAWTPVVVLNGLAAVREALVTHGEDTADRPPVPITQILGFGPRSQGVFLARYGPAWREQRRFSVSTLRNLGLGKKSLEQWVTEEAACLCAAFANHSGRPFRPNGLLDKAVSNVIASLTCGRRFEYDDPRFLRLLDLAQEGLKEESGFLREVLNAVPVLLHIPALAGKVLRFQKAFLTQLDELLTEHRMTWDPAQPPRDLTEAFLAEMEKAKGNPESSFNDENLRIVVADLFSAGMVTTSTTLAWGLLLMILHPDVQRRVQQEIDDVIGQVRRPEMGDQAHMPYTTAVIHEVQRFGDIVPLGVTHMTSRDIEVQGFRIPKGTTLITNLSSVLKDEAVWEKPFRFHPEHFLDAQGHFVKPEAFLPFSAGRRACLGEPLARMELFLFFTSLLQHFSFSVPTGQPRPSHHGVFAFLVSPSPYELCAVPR
Sequence of Nuclear receptor subfamily 1 group I member 2 (Rattus norvegicus) (Q9R1A7 whole entry, looked up): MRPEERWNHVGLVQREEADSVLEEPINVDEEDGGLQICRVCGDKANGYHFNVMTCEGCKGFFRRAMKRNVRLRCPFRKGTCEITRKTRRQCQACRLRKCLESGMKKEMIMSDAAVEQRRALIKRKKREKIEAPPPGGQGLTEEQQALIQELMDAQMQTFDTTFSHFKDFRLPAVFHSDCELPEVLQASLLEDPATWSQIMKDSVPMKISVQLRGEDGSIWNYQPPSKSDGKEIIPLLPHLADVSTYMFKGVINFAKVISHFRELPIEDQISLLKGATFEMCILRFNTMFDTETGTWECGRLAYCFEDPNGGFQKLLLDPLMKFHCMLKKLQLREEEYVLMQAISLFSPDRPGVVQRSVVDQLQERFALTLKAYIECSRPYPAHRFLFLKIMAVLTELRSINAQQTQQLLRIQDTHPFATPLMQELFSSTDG

Structure (SMILES)	Potency [1]	outcome [2]	Potency [3]	Potency [4]	Potency [5]	Potency [6]	Potency [7]	max activation [8] [%]	Potency [9]	Potency [10]
O=S1(=O)N=C(O)c2ccccc21	inactive	inactive	inactive	inactive	–	–	–	–	–	–
Cn1c(N)nc2nc[nH]c2c1=O	inactive	inactive	inactive	inactive	inactive	inactive	–	–	–	–
Nc1nc(N)c2nc(CNc3ccc(C(=O)N[C@@H](CCC(=O)O)C(=O)O)cc3)cnc2n1	inactive	inactive	inactive	inactive	inactive	–	–	–	–	–
CC(C)NCC(O)COc1ccc(CC(N)=O)cc1 (stereo not given)	inactive	inactive	inactive	inactive	inactive	inactive	–	–	–	–
CC(C)=CCCC(C)CC=O (stereo not given)	inactive	inactive	inactive	inactive	inactive	–	–	–	–	–
Cc1cc(C)c(S(=O)(=O)O)cc1N=Nc1cc(S(=O)(=O)O)c2ccccc2c1O	24.3 µM (active)	inactive	30.6 µM (active)	inactive	34.4 µM (active)	inactive	–	–	–	–
C=C(C)C(=O)OCCN(C)C	inactive	inactive	inactive	inactive	inactive	inactive	inactive	–	–	–
O=C(O)Cc1sc(-c2ccccc2)nc1-c1ccc(Cl)cc1	inactive	inactive	inactive	inactive	inactive	inactive	inactive	0.948	inactive	inactive
Cc1cccc(OCCOc2cccc(C)c2)c1	inactive	inactive	inactive	inactive	inactive	18.3 µM (active)	inactive	–	–	–
CC(=O)O[C@@H]1C(=O)O[C@@H]2[C@H]1OC(=O)[C@@H]2OC(C)=O	inactive	inactive	inactive	inactive	inactive	inactive	inactive	–	–	–
C1CCC2OC2C1 (stereo not given)	inactive	inactive	inactive	inactive	inactive	inactive	inactive	–	–	–
C1=Cc2ccccc2C1	inactive	inactive	inactive	inactive	inactive	–	–	–	–	–
CCOC(=O)CC(=O)c1cc(F)c(Cl)nc1Cl	inactive	inactive	inactive	inactive	inactive	inactive	inactive	–	–	–
CC(=O)/C(C)=C/C1C(C)=CCCC1(C)C (stereo not given)	inactive	inactive	inactive	inactive	inactive	–	inactive	–	–	–
Cc1ccc(C)o1	inactive	inactive	inactive	inactive	inactive	inactive	inactive	–	–	–
